The sequences below were run on VDR:RXRa (NR concentration 270 nM, RXRa partner concentration 90 nM) (assay: PBM binding z-score (relative to random genomic background probes); higher = stronger binding; sequences stand for … in GC…GCGATTGACAGCGTAGAATGAAGG).
Experimental: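 Protein-binding microarray (Agilent 4x180K custom design, double-stranded 60-nt probes: 5' GC cap, 34-nt variable region, 24-nt constant primer region; full probe sequence given). Purified or IVT nuclear receptor:RXRα heterodimers (3:1 NR:RXRα, mostly 270:90 nM) or homodimers were incubated for 1 h in PBS with 2% milk and no ligand, then detected with Alexa488 antibodies. Fluorescence from o1-orientation probes (~5 replicates averaged) was converted to z-scores against 500 random hg19 background probes. Variable regions are seed direct-repeat (DR0–DR5) sites, all their single-nucleotide variants and half-site ablations.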

Row | Sequence | PBM binding z-score
1 | TCTGCTAGGTCAGTTGGTCAGTTAACGAGCTGCC | 0.0446
2 | TGACCAAGGTGAGCTGAGGTCGTTGATCCAACTC | 3.9
3 | CCGACTCGGGCAAAGGTTACCATACTCAGTACGA | 1.33
4 | GCATATAGGTAATACAAGGTGAAGGTCCGATTGT | 0.155
5 | ATCTCTAGGTAAGACTCCGTTCAGTGAAGAACGC | 0.0228
6 | CGAACTAGGTCAGAACAGGACAGAGAAGGATGAT | 0.496
7 | TGTTGTAGATCAAGCAGGTTAAGAAAGCCTGAGT | 0.0987
8 | TCTTGTAGATCAAGCAGGTTAATAAAGCCTGAGT | 0.675
9 | GCTAGTTGGTCAGTAAAAGGTCACACACCGGTCG | 3.89
10 | AATACAGGGTCATCGTCGGCCAGAGTACGCACAG | 5
11 | CATACTAGGTCAAGGTCAAAGTCGGTTTGTGCCA | 5.31
12 | CCTACTGGGCAATTCAGAGGTCATTGATCATATG | 3.49
13 | CCGACTGGGGGAGAAAGGTTACCATACCATCCGG | 1.42
14 | GCTTACGGGTCTAAGGTTATAGCATGAATAGAAT | 1.01
15 | TCTATTAGTTGAAGTGCAACCGACGAGTCCGTTT | 1.22
16 | CTCGAAAGGTCGGTTGATGTGAGTATACGGATAA | 1.17
17 | ATCTCTAGGTAAGAAGTTCAGTGAAAGAGAGGAC | 0.919
18 | CCTTACGGGTCAAGGTCATAGCACGGGTGGTACG | 5.14
19 | GCTTGTCGATCAAGGTTAAGAAAGACTAAGCTAA | -0.0633
20 | ATCTCTAGGTAAAGATAGTTCAGGGAATGCAAAT | 0.786

Row | Sequence | PBM binding z-score
21 | TCTTGTAGATCAAGCAGGTTAAGAACGCCTGAGT | 0.768
22 | ATCGAAAGTTCGTGAGGTGAGTATACAGAAAGGC | 2.02
23 | GCGACTGGGGCATCAGTAGGTTACCATAACTTAA | -0.141
24 | AGAATGAGGTTATACGTAGATCAGTGAAGAAAGT | 1.31
25 | ACTTACGGGTCAACGAGGTTAAAGCACGCGTATA | 7.52
26 | CAAACTAGGTCAGAACAGGACAGTGAAGGATGAT | 0.899
27 | TCTTGTAGATAAGCAGGTTAAGAAAGCTGGCCAA | 0.177
28 | CCTCGGAGCACAGAAGGTCAGAGCTGTCCGCTTT | 1.33
29 | TCTAGTTGGTCACGGAGGTCAGACACGACGGGTA | 4.68
30 | CGTCCAAGGTCAAAGGTCAGAGAAGAGATGACGG | 6.75
31 | ACTAGCAGGCCAAGTTTCGGTCACTCAAACAAAG | -0.204
32 | TCATATAGGTAAAGGTGAAAGGCGAACGATATGA | 1.14
33 | ATCTCTAGGTAACAAGTTCAGTGAGAGAGAGGAC | 2.22
34 | CGTCCAAGTTCAGCAGGTCAGTGAAAGCGACGTG | 2.86
35 | ATGTCTAGGTAAAGATAGTTCAGTGAATGCAAAT | 0.565
36 | AATACAGGGTCACTAGGCGAGAGTAGGTACGAAT | 4.12
37 | TCTCGGAGGACACGGAAGGTCAGAGCTCGACATC | 1.97
38 | GGAACGAGAGCATTCGAGTTGATAGCATGGCGAT | -0.115
39 | AGAATGATGTTAAGATCAGGGAAACAGAATACAT | -0.114
40 | CGTCCAAGATCAATGCTAGGTCAGTGAAAGCATT | 0.425

Source: the supplement of paper PMC6555819
